From PubChem BioAssay (NCATS) come the findings set out here.

Where “and” joins values, the source holds several entries; their conditions need not be identical. Identical values can stand only once. Results filed as inconclusive are left out. Unmarked numbers belong to inactive results. Calls of active or inactive are those of the source. Calls follow the shape of the dose curve; as a rule, active = well fitted inhibition curve with a large enough effect; inconclusive = small, poorly fitted or top-dose-only effect; inactive = flat fitted curve, though single readings scatter.

Assay [1] relates to NIH3T3. In words: Cytotoxic Profiling of Annotated Libraries Using Quantitative High-Throughput Screening (AID 1296008). As to conditions: Five cell lines viability, CellTiter-Glo ATP luminescence, 48-72 h; max response: stronger effect = lower value. In a few lines:
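Cytotoxicity was measured as CellTiter-Glo ATP luminescence, read after 10 min at room temperature. Compound treatment of the cells lasted 48 or 72 hr at 37 degrees Celsius in a qHTS format.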
In general terms: In ATP-based viability assays light output follows the ATP content of the culture.

The subject of assay [2] is MCC-13. In words: qHTS assay to identify novel small-molecules to repurpose for Merkel cell carcinoma treatment (AID 1296009). As to conditions: MCC and control cell lines, CellTiter-Glo viability, 72 h; series mostly up to 46 µM. In a few lines:
(§1)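 Cell viability, measured as CellTiter-Glo luminescence, was normalized between DMSO and no-cell wells. The cells had been exposed to 8- or 11-point compound dilutions for 72 hr at 37 degree celsius.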
(In general: Quantitative high-throughput screening tests each substance at several concentrations.)

Assay [3] relates to MCC-26. The description is as above. As to conditions: MCC and control cell lines, CellTiter-Glo viability, 72 h; series mostly up to 46 µM. In a few lines: as §1
Assay [4] deals with MKL-1. The assay is described as above. As to conditions: MCC and control cell lines, CellTiter-Glo viability, 72 h; series mostly up to 46 µM. In a few lines:
as §1

The subject of assay [5] is MKL-2. The assay is described as above. As to conditions: MCC and control cell lines, CellTiter-Glo viability, 72 h; series mostly up to 46 µM. In a few lines: as §1
In assay [6] the test system is UISO. Described as above. As to conditions: MCC and control cell lines, CellTiter-Glo viability, 72 h; series mostly up to 46 µM. In a few lines: as §1
For assay [7], the system named is WaGa. The description is as above. As to conditions: MCC and control cell lines, CellTiter-Glo viability, 72 h; series mostly up to 46 µM. In a few lines: as §1
For assay [8], the system named is NIH3T3. The assay is described as above. As to conditions: MCC and control cell lines, CellTiter-Glo viability, 72 h; at 44.8 µM (top of the series) unless noted. In a few lines: as §1
% is scaled to controls: 0 for no effect and ±100 for the full control effect; potency is read from the fitted curve at half-maximal effect.
Also: nearly all actives have a fitted effect of over 60% in size.

As for `CCCCC1C(=O)N(c2ccccc2)N(c2ccccc2)C1=O`, the max response in assay [1] was -4.9%. In addition, the Potency entry in assay [2], in assay [3], in assay [4], in assay [5], in assay [6] and in assay [7] was “inactive” throughout.
Turning to `CO[C@H]1C=CC=C(C)C(=O)NC2=CC(=O)C(NCCN(C)C)=C(C[C@@H](C)C[C@H](OC)[C@@H](O)[C@@H](C)C=C(C)[C@@H]1OC(N)=O)C2=O`, the Potency in assay [1] is 132 nM (active); in assay [2], 4.69 µM (active); in assay [3], 3.72 µM (active); in assay [4], 1.05 µM (active); in assay [5] it was 14.8 µM (active); in assay [6], 0.296 µM (active).
As to `Cc1ccc(/C=N/NC(=O)c2ccccc2Oc2ccccc2)o1`, the max response in assay [1] is -19%. The Potency result in assay [2], in assay [3], in assay [4], in assay [5], in assay [6] and in assay [7] was “inactive” throughout.
Regarding `O=C(CCCCCCC(=O)Nc1ccccc1)NO`, the Potency in assay [1] is 10.6 µM (active) and 18.7 µM (active); in assay [2], 6.68 µM (active); in assay [3], 20.9 µM (active); in assay [4], 2.99 µM (active) and 5.9 µM (active); in assay [5] it was 1.88 µM (active) and 3.32 µM (active); in assay [6], 14.8 µM (active).
Take `CO[C@H]1C(=O)[C@]2(C)[C@@H](OC)C[C@H]3OC[C@@]3(OC(C)=O)[C@H]2[C@H](OC(=O)c2ccccc2)[C@]2(O)C[C@H](OC(=O)[C@H](O)[C@@H](NC(=O)OC(C)(C)C)c3ccccc3)C(C)=C1C2(C)C`: the max response in assay [1] is -69.8%. Besides, the Potency result in assay [2], in assay [3], in assay [4], in assay [5], in assay [6] and in assay [7] was “inactive” in each case.
As for `COc1ncc(-c2ccc3nccc(-c4ccnnc4)c3c2)cc1NS(=O)(=O)c1ccc(F)cc1F`, the Potency in assay [1] is 3.7 nM (active); in assay [2] it was 0.833 µM (active); in assay [3] it was 0.372 µM (active); in assay [4], 1.48 µM (active); in assay [5] it was 0.105 µM (active); in assay [6], 0.0235 µM (active). Further, the Potency in assay [7] was 0.526 µM (active).
For `COc1cc2c(cc1OC)CN(CCc1ccc(NC(=O)c3cc(OC)c(OC)cc3NC(=O)c3cnc4ccccc4c3)cc1)CC2`, the max response in assay [1] is -16.8%. The Potency result in assay [2], in assay [3], in assay [4], in assay [5], in assay [6] and in assay [7] was “inactive” each time.
For the molecule `C[C@]12CC[C@@H]3c4ccc(O)cc4C[C@@H](CCCCCCCCCS(=O)CCCC(F)(F)C(F)(F)F)[C@H]3[C@H]1CC[C@H]2O` (stereo partly drawn), the outcome in assay [1] and in assay [8] was inactive. The Potency result in assay [2], in assay [3], in assay [4], in assay [5] and in assay [7] was “inactive” in each case.
With `O=C1NC(=O)C(=Cc2ccc3nccnc3c2)S1`, the max response in assay [1] was -9.21%. The Potency entry in assay [2], in assay [3], in assay [4], in assay [5] and in assay [6] was “inactive” each time.
In the case of `Cc1[nH]c(C=C2C(=O)Nc3ccc(S(=O)(=O)Cc4c(Cl)cccc4Cl)cc32)c(C)c1C(=O)N1CCC[C@H]1CN1CCCC1`, the max response in assay [1] is -20.1%. The Potency entry in assay [2], in assay [3] and in assay [6] was “inactive” in each case. Further, the Potency in assay [4] was 18.7 µM (active); in assay [5], 3.72 µM (active).
As for `COc1cccc(-c2cc(=O)c3ccccc3o2)c1N`, the molecule was classed as inactive in assay [1] and in assay [8]. The Potency result in assay [2], in assay [3], in assay [4], in assay [5], in assay [6] and in assay [7] was “inactive” in each case.
For `CCC(=O)O[C@]1(C(=O)CO)CC[C@H]2[C@@H]3CCC4=CC(=O)CC[C@]4(C)[C@@H]3CC[C@@]21C`, the molecule was classed as inactive in assay [1] and in assay [8]. The Potency entry in assay [2], in assay [3], in assay [4], in assay [5], in assay [6] and in assay [7] was “inactive” each time.
On to `O=c1cc(CN2CCOCC2)occ1OCCCCCSc1ccnc2cc(C(F)(F)F)ccc12`, for which the max response in assay [1] is 0.796%. Further, the Potency result in assay [2], in assay [3], in assay [4] and in assay [5] was “inactive” throughout.
`O=C(N[C@@H](c1ccccc1)[C@@H]1CCCCN1)c1cccc(C(F)(F)F)c1Cl`: the max response in assay [1] was -0.909%. The Potency entry in assay [2], in assay [3], in assay [4], in assay [5], in assay [6] and in assay [7] was “inactive” throughout.
On to `CC(C)(C)C(=O)Oc1ccc2c(c1)nc(NC(=O)c1cccc([N+](=O)[O-])c1)n2CCCO`, for which the molecule was called inactive in assay [1] and in assay [8]. The Potency result in assay [2], in assay [3], in assay [4], in assay [5] and in assay [7] was “inactive” each time.
Consider `O=c1c(-c2ccc(O)cc2)coc2cc(O[C@@H]3O[C@H](CO)[C@H](O)[C@H](O)[C@H]3O)ccc12`, for which the max response in assay [1] was 1.51%. The Potency entry in assay [2], in assay [3], in assay [4], in assay [5], in assay [6] and in assay [7] was “inactive” in each case.
Turning to `CN(C)c1cc(NC(=O)CNC(C)(C)C)c(O)c2c1C[C@@H]1C[C@H]3[C@H](N(C)C)C(=O)C(C(N)=O)=C(O)[C@@]3(O)C(=O)C1=C2O`, the max response in assay [1] was -1.41%. For the same molecule, the Potency entry in assay [2], in assay [3], in assay [4], in assay [5], in assay [6] and in assay [7] was “inactive” in each case.
As to `COc1cc(O)c2c(c1)C(=O)c1cc(C)cc(O)c1C2=O`, in assay [1], the result was inactive. Further, the Potency result in assay [2], in assay [3], in assay [4], in assay [5], in assay [6] and in assay [7] was “inactive” each time. The outcome in assay [8] was “inactive [at 17.4 µM]”.
